Of roughly 7,900 targets only a part is listed; those with a hit were picked by preference. About 0.6% of all pairs of compound and target were hits.
Experiments:
Test in all cases: log2 fold change, soluble protein after heating vs DMSO (PISA); higher = thermal stabilisation; K562 cells, 10 uM, 30 min; active = over 0.2 and 3.5 SD of the protein, either way, in both replicates (recomputed)
IRAK-1-4 Inhibitor I = compound: C1COCCN1CCN2C3=CC=CC=C3N=C2NC(=O)C4=CC(=CC=C4)[N+](=O)[O-] [IRAK-1-4 Inhibitor I]
Procedure, shortened: (§1)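 Values are thermal stability changes relative to control samples and are taken from duplicates. They are stated as log2 fold changes. Before quantification by TMTpro 16plex LC-MS/MS with equalised channel sums, K562 cells at 2×10^6 cells/mL were treated with 10 μM compound for 30 min, heated in aliquots for 3 min across 48°C-58°C, pooled, extracted in PBS with 0.5% NP-40 at 4°C, and centrifuged at 21,000xg for 90 min to give the soluble supernatant.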

ibrutinib = compound: C=CC(=O)N1CCC[C@@H](n2nc(-c3ccc(Oc4ccccc4)cc3)c3c(N)ncnc32)C1 [ibrutinib]
Procedure, shortened: as §1

[1] = compound: CC(=O)c1cnc2ccc(-c3cc(Cl)c(O)c(Cl)c3)nc2c1N[C@H]1CC[C@H](CN(C)C)CC1
Procedure, shortened: as §1

ralimetinib = compound: CC(C)(C)Cn1c(N)nc2ccc(-c3[nH]c(C(C)(C)C)nc3-c3ccc(F)cc3)nc21 [ralimetinib]
Procedure, shortened: as §1

[2] = compound: CC(C)(O)CC(=O)NCCn1ccc2ncnc(Nc3ccc(Oc4cccc(C(F)(F)F)c4)c(Cl)c3)c21
Procedure, shortened: as §1

[3] = compound: CC(C)C[C@@H](C=O)NC(=O)[C@H](CC(C)C)NC(=O)[C@H](CC(C)C)NC(=O)OCc1ccccc1
Procedure, shortened: as §1

pinometostat = compound: CC(C)N(C[C@H]1O[C@@H](n2cnc3c(N)ncnc32)[C@H](O)[C@@H]1O)[C@H]1C[C@@H](CCc2nc3cc(C(C)(C)C)ccc3[nH]2)C1 [pinometostat]
Procedure, shortened: as §1

[4] = compound: CC1=C(C(CC(=O)N1)C2=CC=C(C=C2)C(F)(F)F)C(=O)NC3=C(C=C4C(=C3)C=NN4)F
Procedure, shortened: as §1

[5] = compound: CC1=C(C2=C(C=C1)C(=O)C3=CC=CC=C3N2CCCN)C
Procedure, shortened: as §1

[6] = compound: CC(C)C1=C2N=C(C=C(N2N=C1)NCC3=CC=CC=C3)NCCCCCCN
Procedure, shortened: as §1

Measured: log2 fold change

PGK2 (UniProt P07205)
inactive: IRAK-1-4 Inhibitor I 0.039 | ibrutinib -0.003 | [1] 0.004 | ralimetinib -0.07 | [2] 0.008 | [3] 0.063 | pinometostat -0.032 | [4] 0.096 | [5] -0.037

PRR14L (UniProt Q5THK1)
inactive: [1] -0.104 | [4] 0.015 | [5] 0.008

PEX5 isoform 4 (UniProt P50542)
inactive: [1] -0.035 | ralimetinib 0.145 | [2] 0.038 | [6] 0.066 | [3] 0.123 | [5] -0.072

PCBP2 (UniProt F8VRH0)
inactive: IRAK-1-4 Inhibitor I 0.118 | ibrutinib 0.057 | [1] -0.092 | [2] -0.263 | [6] 0.123 | pinometostat 0.022 | [4] 0.089 | [5] -0.113

PSD3 (UniProt Q9NYI0)
inactive: IRAK-1-4 Inhibitor I 0.014 | [1] -0.024 | ralimetinib -0.026 | [3] -0.055 | pinometostat -0.037 | [4] -0.016

PSMD8 (UniProt K7ERW6)
inactive: IRAK-1-4 Inhibitor I 0.018 | pinometostat 0.001 | [5] 0.037

POLR2M (UniProt Q6EEV4)
Chain of UniProt Q6EEV4 (Q6EEV4 whole entry, looked up): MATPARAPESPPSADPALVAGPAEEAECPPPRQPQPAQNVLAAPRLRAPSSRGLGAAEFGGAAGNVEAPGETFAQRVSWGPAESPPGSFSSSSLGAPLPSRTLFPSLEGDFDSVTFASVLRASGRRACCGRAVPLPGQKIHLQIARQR
inactive: IRAK-1-4 Inhibitor I -0.014 | ibrutinib -0.075 | [1] -0.027 | [2] -0.091 | [6] 0.128 | pinometostat 0.005 | [4] 0.139 | [5] 0.209

PSMC3 (UniProt E9PLG2)
inactive: IRAK-1-4 Inhibitor I -0.064 | ibrutinib -0.051 | [2] 0.167 | pinometostat -0.1 | [5] -0.155

PUM1 (UniProt Q14671)
inactive: IRAK-1-4 Inhibitor I 0.101 | [1] -0.038 | [6] -0.226 | pinometostat 0.073 | [5] 0.139

PHC3 isoform 7 (UniProt Q8NDX5)
Chain of UniProt Q8NDX5 (Q8NDX5 whole entry, looked up): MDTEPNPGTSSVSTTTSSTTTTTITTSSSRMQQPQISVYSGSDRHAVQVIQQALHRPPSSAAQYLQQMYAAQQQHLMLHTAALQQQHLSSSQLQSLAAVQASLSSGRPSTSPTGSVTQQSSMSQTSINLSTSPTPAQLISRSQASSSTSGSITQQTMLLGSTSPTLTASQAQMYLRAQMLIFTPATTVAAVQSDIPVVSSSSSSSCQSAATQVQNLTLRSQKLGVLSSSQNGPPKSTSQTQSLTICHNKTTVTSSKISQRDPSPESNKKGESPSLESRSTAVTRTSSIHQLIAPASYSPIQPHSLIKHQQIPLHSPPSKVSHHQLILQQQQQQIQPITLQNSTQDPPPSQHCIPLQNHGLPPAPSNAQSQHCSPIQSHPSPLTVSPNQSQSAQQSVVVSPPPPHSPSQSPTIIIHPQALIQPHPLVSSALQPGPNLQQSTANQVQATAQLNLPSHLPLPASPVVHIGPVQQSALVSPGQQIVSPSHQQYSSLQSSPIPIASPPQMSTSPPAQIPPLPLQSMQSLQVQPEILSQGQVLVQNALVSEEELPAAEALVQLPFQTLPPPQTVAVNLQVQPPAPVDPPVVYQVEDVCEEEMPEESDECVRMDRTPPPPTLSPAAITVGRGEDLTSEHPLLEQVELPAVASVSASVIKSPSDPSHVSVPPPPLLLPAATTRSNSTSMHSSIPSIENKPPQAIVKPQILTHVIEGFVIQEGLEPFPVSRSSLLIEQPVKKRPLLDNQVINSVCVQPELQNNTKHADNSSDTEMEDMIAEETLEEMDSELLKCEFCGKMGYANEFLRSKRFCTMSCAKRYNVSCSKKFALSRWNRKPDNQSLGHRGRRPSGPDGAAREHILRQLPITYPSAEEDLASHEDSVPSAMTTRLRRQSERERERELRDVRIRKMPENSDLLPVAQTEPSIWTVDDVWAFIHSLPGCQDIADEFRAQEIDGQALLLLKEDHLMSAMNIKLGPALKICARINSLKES
inactive: IRAK-1-4 Inhibitor I -0.377 | ibrutinib -0.159 | [2] -0.25 | [6] -0.219 | pinometostat -0.11 | [4] 0.021

PIAS4 (UniProt Q8N2W9)
active: [2] -0.781
inactive: IRAK-1-4 Inhibitor I -0.111 | ralimetinib -0.005 | [3] 0.035 | pinometostat 0.037 | [5] -0.275

PMVK (UniProt Q15126)
Chain of UniProt Q15126 (Q15126 whole entry, looked up): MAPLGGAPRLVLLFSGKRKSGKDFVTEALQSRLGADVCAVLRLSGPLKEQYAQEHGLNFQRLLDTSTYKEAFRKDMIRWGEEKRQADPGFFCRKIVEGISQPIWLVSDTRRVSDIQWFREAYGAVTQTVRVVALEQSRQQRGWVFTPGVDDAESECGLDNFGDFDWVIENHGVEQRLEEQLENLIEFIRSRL
inactive: ibrutinib -0.039 | [1] -0.069 | [2] -0.072 | [6] -0.195 | [4] 0.15 | [5] 0.061

PCBP2 (UniProt F8VZX2)
inactive: IRAK-1-4 Inhibitor I -0.177 | ibrutinib 0.212 | ralimetinib -0.004 | [6] -0.127 | [3] 0.138 | pinometostat 0.136 | [4] 0.128

PUF60 isoform 2 (UniProt Q9UHX1)
Chain of UniProt Q9UHX1 (Q9UHX1 whole entry, looked up): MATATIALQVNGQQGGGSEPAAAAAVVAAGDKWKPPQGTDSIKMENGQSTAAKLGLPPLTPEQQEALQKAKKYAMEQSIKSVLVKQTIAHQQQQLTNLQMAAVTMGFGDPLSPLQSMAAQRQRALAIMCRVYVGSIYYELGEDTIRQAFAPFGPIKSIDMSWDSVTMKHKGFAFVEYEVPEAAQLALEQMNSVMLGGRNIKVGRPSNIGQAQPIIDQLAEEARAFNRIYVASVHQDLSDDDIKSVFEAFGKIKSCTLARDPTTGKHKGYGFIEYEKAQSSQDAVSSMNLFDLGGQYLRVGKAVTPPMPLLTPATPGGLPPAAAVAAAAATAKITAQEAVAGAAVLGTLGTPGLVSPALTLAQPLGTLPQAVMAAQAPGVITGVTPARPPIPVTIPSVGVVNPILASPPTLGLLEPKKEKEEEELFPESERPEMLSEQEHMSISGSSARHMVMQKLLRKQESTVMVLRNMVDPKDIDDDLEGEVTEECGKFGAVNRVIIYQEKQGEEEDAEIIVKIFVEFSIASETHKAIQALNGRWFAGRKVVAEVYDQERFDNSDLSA
inactive: ibrutinib 0.035 | [1] -0.329 | ralimetinib 0.25 | [3] -0.203 | [5] -0.052

PKM (UniProt P14618)
inactive: IRAK-1-4 Inhibitor I 0.012 | [1] -0.011 | ralimetinib -0.018 | [2] -0.02 | [6] 0.079 | [3] -0.013 | pinometostat -0.033 | [4] 0.021 | [5] 0.036

PTP4A3 (UniProt O75365)
inactive: ibrutinib 0.079

PPP1R12B isoform 6 (UniProt O60237)
inactive: ibrutinib 0.075 | [6] -0.074
active: [4] -0.346

PAN2 (UniProt Q504Q3)
inactive: ibrutinib -0.134 | [4] 0.099

PHRF1 (UniProt Q9P1Y6)
inactive: ralimetinib -0.144 | [3] 0.119
active: [6] 0.718

PTPA (UniProt A6PVN8)
inactive: ibrutinib 0.063 | [1] -0.241 | ralimetinib -0.07 | [2] -0.052 | [6] 0.122 | [3] -0.002 | [4] 0.026 | [5] -0.104

PRKX (UniProt P51817)
inactive: ibrutinib -0.005 | [6] -0.274

PTTG1IP (UniProt P53801)
inactive: IRAK-1-4 Inhibitor I -0.122 | ibrutinib 0.028 | [1] -0.004 | [2] -0.031 | [6] 0.029 | pinometostat 0.028 | [4] 0.084 | [5] -0.119

POLB (UniProt P06746)
inactive: ralimetinib 0.14 | [2] -0.222 | [6] 0.091 | [3] 0.143 | [4] -0.168 | [5] 0.175

POGZ (UniProt Q7Z3K3)
active: [5] -0.826
inactive: IRAK-1-4 Inhibitor I -0.133 | [1] -0.183 | ralimetinib 0.083 | [2] -0.035 | [6] 0.066 | [3] 0.038 | pinometostat -0.05

PMS2CL (UniProt Q68D20)
inactive: ralimetinib -0.21 | [2] -0.042 | [3] -0.258 | [4] 0.231

PKM isoform 2 (UniProt P14618)
inactive: IRAK-1-4 Inhibitor I -0.018 | [1] 0 | ralimetinib 0.054 | [3] 0.023 | pinometostat 0.08 | [4] -0.068 | [5] 0.034
active: [2] -0.561

PSMC1 (UniProt G3V4X1)
inactive: [6] -0.089 | [4] 0.029

PPP2R5C isoform 2 (UniProt Q13362)
inactive: IRAK-1-4 Inhibitor I -0.036 | ibrutinib -0.038 | ralimetinib 0.026 | [6] -0.146 | [3] -0.095 | pinometostat -0.017

PCID2 (UniProt Q5JVF3)
active: [6] -0.428
inactive: IRAK-1-4 Inhibitor I -0.008 | ibrutinib -0.015 | ralimetinib 0.007 | [2] 0.063 | [3] -0.02 | pinometostat 0.037 | [4] 0.035 | [5] 0.06

PPP1R12C (UniProt Q9BZL4)
Chain of UniProt Q9BZL4 (Q9BZL4 whole entry, looked up): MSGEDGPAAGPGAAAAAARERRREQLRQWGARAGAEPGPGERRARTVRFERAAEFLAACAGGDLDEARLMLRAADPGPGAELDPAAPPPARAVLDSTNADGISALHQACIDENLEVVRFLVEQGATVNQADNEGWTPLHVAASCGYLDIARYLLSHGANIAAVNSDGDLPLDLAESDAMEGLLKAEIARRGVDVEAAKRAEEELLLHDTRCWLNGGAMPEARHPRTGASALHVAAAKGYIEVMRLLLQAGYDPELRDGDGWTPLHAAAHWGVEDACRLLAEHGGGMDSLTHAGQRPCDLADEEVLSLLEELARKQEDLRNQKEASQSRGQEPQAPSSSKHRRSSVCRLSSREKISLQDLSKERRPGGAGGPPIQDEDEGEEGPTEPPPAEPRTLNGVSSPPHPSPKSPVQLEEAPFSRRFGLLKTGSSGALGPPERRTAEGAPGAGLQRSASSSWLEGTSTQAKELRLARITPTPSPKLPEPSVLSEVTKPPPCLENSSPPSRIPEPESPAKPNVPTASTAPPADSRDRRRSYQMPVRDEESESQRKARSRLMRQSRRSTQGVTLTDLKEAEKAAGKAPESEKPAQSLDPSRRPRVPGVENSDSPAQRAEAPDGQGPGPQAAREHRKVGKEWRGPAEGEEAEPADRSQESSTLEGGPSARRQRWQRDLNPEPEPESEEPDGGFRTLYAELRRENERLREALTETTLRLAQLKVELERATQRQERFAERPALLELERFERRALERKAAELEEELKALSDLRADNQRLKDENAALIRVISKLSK
inactive: ibrutinib -0.024 | ralimetinib -0.028 | [2] 0.045 | [6] -0.126 | [3] -0.041 | [4] -0.291 | [5] -0.157

PCNX1 (UniProt Q96RV3)
Chain of UniProt Q96RV3 (Q96RV3 whole entry, looked up): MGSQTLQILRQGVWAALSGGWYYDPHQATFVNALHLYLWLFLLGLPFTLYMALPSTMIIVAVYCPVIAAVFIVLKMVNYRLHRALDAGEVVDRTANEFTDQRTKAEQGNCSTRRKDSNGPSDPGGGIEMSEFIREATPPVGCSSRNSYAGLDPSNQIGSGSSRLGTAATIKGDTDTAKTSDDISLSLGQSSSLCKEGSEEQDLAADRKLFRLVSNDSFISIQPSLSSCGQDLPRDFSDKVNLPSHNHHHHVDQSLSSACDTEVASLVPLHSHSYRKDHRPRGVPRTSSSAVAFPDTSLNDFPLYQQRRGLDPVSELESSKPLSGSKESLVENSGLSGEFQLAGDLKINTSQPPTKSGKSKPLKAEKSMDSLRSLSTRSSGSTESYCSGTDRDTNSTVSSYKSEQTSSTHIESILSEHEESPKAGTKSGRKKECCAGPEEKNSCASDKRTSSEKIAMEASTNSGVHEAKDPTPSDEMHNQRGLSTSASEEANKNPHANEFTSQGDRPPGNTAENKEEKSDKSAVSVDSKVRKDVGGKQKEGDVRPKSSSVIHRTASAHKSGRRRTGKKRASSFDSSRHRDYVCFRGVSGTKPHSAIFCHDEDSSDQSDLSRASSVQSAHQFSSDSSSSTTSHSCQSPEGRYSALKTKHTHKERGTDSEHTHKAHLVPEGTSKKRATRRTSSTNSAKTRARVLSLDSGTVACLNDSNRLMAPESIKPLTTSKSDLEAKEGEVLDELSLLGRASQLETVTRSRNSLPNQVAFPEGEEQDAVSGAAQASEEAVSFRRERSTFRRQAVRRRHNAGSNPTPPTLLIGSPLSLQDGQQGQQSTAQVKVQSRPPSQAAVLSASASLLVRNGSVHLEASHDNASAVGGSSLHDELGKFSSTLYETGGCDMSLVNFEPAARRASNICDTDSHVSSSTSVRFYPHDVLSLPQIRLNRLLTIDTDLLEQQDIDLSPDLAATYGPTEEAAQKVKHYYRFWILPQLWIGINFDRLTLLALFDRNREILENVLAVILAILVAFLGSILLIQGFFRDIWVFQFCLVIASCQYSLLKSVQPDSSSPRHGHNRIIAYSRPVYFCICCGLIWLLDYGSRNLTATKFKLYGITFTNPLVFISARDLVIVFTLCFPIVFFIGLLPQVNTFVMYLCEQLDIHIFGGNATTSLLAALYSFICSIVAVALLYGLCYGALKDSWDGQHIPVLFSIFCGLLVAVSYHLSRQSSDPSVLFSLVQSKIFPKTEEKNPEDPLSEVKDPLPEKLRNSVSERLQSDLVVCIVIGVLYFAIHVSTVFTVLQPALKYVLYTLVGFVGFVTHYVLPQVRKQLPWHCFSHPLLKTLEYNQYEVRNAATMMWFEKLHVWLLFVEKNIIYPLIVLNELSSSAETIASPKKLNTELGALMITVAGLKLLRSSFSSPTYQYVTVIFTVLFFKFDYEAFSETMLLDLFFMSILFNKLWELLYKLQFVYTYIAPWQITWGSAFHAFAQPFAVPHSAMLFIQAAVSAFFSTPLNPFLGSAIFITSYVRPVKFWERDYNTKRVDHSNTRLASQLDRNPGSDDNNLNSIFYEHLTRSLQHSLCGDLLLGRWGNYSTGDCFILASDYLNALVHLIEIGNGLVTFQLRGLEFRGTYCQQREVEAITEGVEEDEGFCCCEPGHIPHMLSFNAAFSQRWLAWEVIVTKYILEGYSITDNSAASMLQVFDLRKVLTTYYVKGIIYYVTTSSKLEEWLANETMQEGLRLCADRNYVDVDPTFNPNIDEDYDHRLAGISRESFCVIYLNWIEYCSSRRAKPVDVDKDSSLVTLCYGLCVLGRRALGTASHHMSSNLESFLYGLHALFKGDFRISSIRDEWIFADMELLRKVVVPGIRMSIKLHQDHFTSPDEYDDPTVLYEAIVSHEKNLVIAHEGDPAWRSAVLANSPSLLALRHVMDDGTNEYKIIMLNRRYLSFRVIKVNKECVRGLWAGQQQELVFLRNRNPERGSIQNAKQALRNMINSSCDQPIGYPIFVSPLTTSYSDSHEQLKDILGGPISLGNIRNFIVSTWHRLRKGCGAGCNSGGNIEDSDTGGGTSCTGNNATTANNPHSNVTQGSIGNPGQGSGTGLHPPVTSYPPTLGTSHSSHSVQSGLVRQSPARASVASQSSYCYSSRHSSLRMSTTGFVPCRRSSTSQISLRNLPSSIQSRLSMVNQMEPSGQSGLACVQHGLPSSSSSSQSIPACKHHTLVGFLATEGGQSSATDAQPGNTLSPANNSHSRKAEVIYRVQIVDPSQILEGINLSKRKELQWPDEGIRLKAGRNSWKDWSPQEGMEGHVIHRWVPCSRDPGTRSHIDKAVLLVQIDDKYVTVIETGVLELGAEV
inactive: ibrutinib 0.008 | [2] 0.005 | [4] 0.015 | [5] 0.143

PSMA3 (UniProt G3V4X5)
inactive: IRAK-1-4 Inhibitor I -0.451 | ibrutinib -0.065 | ralimetinib -0.114 | pinometostat -0.001
active: [3] 0.733

PTEN isoform 2 (UniProt P60484)
active: [6] -0.629
inactive: IRAK-1-4 Inhibitor I -0.227 | ralimetinib 0.062 | [3] 0.083 | pinometostat -0.006

PPP2R5B (UniProt Q15173)
inactive: ibrutinib -0.083 | [1] 0.165 | [6] 0.092 | [4] 0.037

PDE4DIP (UniProt E9PS60)
inactive: IRAK-1-4 Inhibitor I -0.183 | [6] 0.171 | pinometostat 0.178

PRKD2 (UniProt M0R346)
inactive: ibrutinib -0.096 | [2] -0.273

PSMA3 (UniProt H0YJ03)
inactive: IRAK-1-4 Inhibitor I 0.023 | [1] 0.052 | ralimetinib 0.14 | [3] 0.067 | pinometostat 0.061 | [5] 0.046

PLCXD1 (UniProt Q9NUJ7)
inactive: ibrutinib 0.021 | ralimetinib 0.113 | [3] 0.175

From the supplement of paper PMC10849652
